In PubChem BioAssay (Tox21):
“And” between values parts separate entries of the source, which are not always exact repeats. Equal entries are not always repeated. Results filed as inconclusive are left out. A call without a number means that no potency is given here. Where a structure was tested more than once in an assay, its records may differ in their call. The source made the active and inactive calls. Unless noted, calls follow the shape of the full dose curve.

Experiments:
[1] = Nuclear factor erythroid 2-related factor 2/antioxidant responsive element (Nrf2/ARE) small molecule agonists: qHTS cell viability counter screen in human keratinocytes (AID 1919968; active = well fitted curve in the direction sought with a large enough effect in the repeat runs; an effect the other way counts as inactive or inconclusive; also: nearly all actives have a fitted effect of over 55% in size; also: potency is read from the fitted curve at half-maximal effect)
Procedure, shortened: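 Cells of the KeratinoSens line were plated at 1,500 per well and left for 5 h before compound transfer from DMSO stocks. After a 23 h incubation (37 C, 5% CO2), CellTiter-Fluor was added. Signal was taken as fluorescence intensity 1 h later.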

[2] = Nuclear factor erythroid 2-related factor 2/antioxidant responsive element (Nrf2/ARE) small molecule agonists: luciferase reporter gene qHTS assay in human keratinocytes (AID 1919969); also: nearly all actives have a fitted effect of over 35% in size; also: potency is read from the fitted curve at half-maximal effect
[3] = target: Gonadotropin-releasing hormone receptor (Homo sapiens) (UniProt P30968); assay: Human gonadotropin-releasing hormone receptor (GnRHR) small molecule agonists, calcium flux assay in GnRHR-HEK293 cells (AID 1920063); also: nearly all actives have a fitted effect of over 35% in size
Chain of Gonadotropin-releasing hormone receptor (Homo sapiens) (P30968 whole entry, looked up): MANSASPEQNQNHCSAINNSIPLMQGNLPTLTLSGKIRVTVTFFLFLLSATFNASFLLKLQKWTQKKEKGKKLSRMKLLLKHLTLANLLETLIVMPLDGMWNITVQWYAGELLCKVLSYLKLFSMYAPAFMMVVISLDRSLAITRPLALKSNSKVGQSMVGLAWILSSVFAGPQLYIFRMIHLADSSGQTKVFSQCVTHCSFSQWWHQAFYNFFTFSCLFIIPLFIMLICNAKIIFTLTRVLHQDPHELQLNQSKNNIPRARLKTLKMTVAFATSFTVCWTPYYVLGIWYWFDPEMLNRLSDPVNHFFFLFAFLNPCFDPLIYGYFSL
Procedure, shortened: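 Compounds dissolved in DMSO are pin-transferred onto dye-loaded GnRHR-HEK293 cells, which were seeded 18 h before at 37 C/5% CO2. Calcium signal is read as fluorescence intensity at 1 s intervals for 3 min.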

[4] = target: KiSS-1 receptor (Homo sapiens) (UniProt Q969F8); assay: Human kisspeptin (KISS1R) small molecule agonists, calcium flux assay in KISS1R-HEK293 cells (AID 1920064; active = well fitted curve in the direction sought with a large enough effect in the repeat runs; an effect the other way counts as inactive or inconclusive)
Chain of KiSS-1 receptor (Homo sapiens) (Q969F8 whole entry, looked up): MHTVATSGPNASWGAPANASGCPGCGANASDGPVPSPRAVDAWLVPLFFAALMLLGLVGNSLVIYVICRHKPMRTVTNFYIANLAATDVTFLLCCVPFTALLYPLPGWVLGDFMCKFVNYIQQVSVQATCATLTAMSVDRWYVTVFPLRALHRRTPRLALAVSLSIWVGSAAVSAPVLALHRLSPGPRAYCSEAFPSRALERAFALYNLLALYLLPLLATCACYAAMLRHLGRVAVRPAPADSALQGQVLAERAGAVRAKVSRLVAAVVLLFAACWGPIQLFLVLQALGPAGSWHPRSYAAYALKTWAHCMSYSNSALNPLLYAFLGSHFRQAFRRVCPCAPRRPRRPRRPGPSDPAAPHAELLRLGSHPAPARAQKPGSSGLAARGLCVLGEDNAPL
Procedure, shortened: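 Cell line: HEK293, stable human KISS1R. Dye loading 1 h at 37 C after 18 h culture. Read: kinetic fluorescence, 480/540 nm, 3 min at 1 s intervals.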

[5] = G protein-coupled receptor (GPCR) small molecule agonists, calcium flux assay: HEK293 wild type cell line counter screen (AID 1920065)
Procedure, shortened: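 Tox21 10K compounds, 15 concentrations each in triplicate, pin-transferred in DMSO onto dye-loaded cells; kinetic read at 480/540 nm for 3 min, 1 s intervals.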

[6] = p53 small molecule agonists, cell-based qHTS assay with human liver microsomes: qHTS cell viability counter screen (AID 1963579); also: nearly all actives have a fitted effect of over 45% in size; also: potency is read from the fitted curve at half-maximal effect
Procedure, shortened: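 Metabolically activated exposure: compounds, human liver microsomes and NADPH (0.5 mg/mL final apiece) were added to p53RE-bla cells seeded 5 h earlier, left 16 h at 37 C, and then assessed for viability by CellTiter-Glo luminescence.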

[7] = p53 small molecule agonists, cell-based qHTS assay with rat liver microsomes: qHTS cell viability counter screen (AID 1963580); also: nearly all actives have a fitted effect of over 45% in size; also: potency is read from the fitted curve at half-maximal effect
Procedure, shortened: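 Rat liver microsome (0.5 mg/mL final) and NADPH (0.5 mg/mL final) co-incubation with compounds for 16 h at 37 C on HCT-116 p53RE-bla cells; cytotoxicity taken from intracellular ATP luminescence.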

[8] = p53 small molecule agonists, cell-based qHTS assay: qHTS cell viability counter screen (AID 1963581); also: nearly all actives have a fitted effect of over 45% in size
Procedure, shortened: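 ATP content measured by luminescence in HCT-116 p53RE-bla cells treated 16 h at 37 C, same wells as the reporter screen.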

[9] = cAMP Responsive Elements (CRE) small molecule agonists, cell-based qHTS assay (AID 1963590)
Procedure, shortened: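 HEK 293T cells stably bearing CRE-bla were plated at 2,000 cells per well and rested 18 h. Compounds, positive controls or DMSO were added for 3 h at 37 C. LiveBLAzer B/G substrate was then loaded for 2 h at room temperature.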

[10] = cAMP Responsive Elements (CRE) small molecule antagonists, cell-based qHTS assay (AID 1963591; active = well fitted inhibition curve with a large enough effect in the signal ratio in the repeat runs, not every such curve was filed as active; the % refers to the signal ratio)
Procedure, shortened: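 First, CRE-bla HEK293T cells settled 18 h at 37 C. Next, compound and 0.25 uM final NKH477 were applied for 3 h. Last, LiveBLAzer B/G substrate was loaded for 2 h at room temperature.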

[11] = target: Beta-2 adrenergic receptor (Homo sapiens) (UniProt P07550); assay: Adrenergic beta2 receptor (ADRB2) small molecule antagonists, cell-based qHTS assay (AID 1963592); also: series mostly up to about 92 µM; nearly all actives have a fitted effect of over 50% in size
Chain of Beta-2 adrenergic receptor (Homo sapiens) (P07550 whole entry, looked up): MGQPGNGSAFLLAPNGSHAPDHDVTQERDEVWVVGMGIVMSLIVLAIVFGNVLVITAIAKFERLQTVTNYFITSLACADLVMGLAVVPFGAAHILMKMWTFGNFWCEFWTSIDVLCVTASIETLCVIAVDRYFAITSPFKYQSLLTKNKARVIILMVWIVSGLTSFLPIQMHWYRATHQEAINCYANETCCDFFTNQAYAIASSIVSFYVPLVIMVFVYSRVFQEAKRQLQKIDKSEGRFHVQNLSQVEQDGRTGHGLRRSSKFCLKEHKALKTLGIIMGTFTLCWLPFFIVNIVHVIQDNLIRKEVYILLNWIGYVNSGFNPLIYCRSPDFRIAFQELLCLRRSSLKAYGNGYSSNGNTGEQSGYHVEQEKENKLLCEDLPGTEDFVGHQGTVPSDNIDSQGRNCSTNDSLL
Procedure, shortened: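 Assay format: CHO-ADRB2 cells, 18-20hr seeding at 37C/5% CO2, then compound plus 1nM isoproterenol agonist mix for 0.5hr RT. Homogeneous time-resolved fluorescence cAMP detection after 1hr, expressed as 665/615 nm ratio.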

[12] = target: D(2) dopamine receptor (Homo sapiens) (UniProt P14416); assay: Dopamine D2 receptor (DRD2) small molecule agonists, cell-based qHTS assay (AID 1963594); also: nearly all actives have a fitted effect of over 35% in size
Chain of D(2) dopamine receptor (Homo sapiens) (P14416 whole entry, looked up): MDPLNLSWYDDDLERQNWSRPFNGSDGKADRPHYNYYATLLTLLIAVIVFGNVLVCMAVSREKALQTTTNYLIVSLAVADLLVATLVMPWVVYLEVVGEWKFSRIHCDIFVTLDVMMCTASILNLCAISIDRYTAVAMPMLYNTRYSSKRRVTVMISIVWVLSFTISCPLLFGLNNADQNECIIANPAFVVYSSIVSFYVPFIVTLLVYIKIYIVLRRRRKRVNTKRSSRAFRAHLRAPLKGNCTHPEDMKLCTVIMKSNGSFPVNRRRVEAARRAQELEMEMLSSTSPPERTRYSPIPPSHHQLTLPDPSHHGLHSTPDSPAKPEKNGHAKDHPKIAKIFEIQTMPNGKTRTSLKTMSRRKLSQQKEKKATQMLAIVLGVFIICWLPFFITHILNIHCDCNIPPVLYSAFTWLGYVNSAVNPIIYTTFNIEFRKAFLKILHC
Procedure, shortened: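 cAMP accumulation in DRD2-HEK293 cells measured by HTRF after 1 h detection; compounds added 10 min before NKH477 (200nM […]) forskolin-analogue stimulation, 30 min at room temperature, with Ro20-1724 present at 0.1 mM final.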

[13] = target: 5-hydroxytryptamine receptor 2A (Homo sapiens) (UniProt P28223); assay: 5-hydroxytryptamine receptor 2A (HTR2A) small molecule agonists, cell-based qHTS assay (AID 1963587); also: nearly all actives have a fitted effect of over 30% in size; also: potency is read from the fitted curve at half-maximal effect
Chain of 5-hydroxytryptamine receptor 2A (Homo sapiens) (P28223 whole entry, looked up): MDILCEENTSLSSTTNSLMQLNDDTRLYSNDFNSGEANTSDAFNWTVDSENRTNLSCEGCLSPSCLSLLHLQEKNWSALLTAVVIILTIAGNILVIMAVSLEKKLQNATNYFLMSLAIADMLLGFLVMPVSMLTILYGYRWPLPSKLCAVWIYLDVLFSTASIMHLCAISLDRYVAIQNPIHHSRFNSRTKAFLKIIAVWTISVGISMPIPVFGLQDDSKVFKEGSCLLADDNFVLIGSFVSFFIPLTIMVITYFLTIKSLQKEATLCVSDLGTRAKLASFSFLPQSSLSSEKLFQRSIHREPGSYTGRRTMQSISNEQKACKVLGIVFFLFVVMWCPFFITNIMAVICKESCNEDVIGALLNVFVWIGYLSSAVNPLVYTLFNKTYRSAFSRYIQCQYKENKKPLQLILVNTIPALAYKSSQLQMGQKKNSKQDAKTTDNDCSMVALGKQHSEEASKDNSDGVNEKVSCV
Procedure, shortened: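 Kinetic calcium-flux fluorescence (2 min, 1 sec intervals) after compound addition in agonist mode. HTR2A-CHO cells were cultured 18 h, then dye-loaded 1 h at 37 C.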

[14] = target: Muscarinic acetylcholine receptor M1 (Homo sapiens) (UniProt P11229); assay: Cholinergic receptor muscarinic 1 (CHRM1) small molecule antagonists, cell-based qHTS assay (AID 1963588); also: nearly all actives have a fitted effect of over 40% in size; also: potency is read from the fitted curve at half-maximal effect
Chain of Muscarinic acetylcholine receptor M1 (Homo sapiens) (P11229 whole entry, looked up): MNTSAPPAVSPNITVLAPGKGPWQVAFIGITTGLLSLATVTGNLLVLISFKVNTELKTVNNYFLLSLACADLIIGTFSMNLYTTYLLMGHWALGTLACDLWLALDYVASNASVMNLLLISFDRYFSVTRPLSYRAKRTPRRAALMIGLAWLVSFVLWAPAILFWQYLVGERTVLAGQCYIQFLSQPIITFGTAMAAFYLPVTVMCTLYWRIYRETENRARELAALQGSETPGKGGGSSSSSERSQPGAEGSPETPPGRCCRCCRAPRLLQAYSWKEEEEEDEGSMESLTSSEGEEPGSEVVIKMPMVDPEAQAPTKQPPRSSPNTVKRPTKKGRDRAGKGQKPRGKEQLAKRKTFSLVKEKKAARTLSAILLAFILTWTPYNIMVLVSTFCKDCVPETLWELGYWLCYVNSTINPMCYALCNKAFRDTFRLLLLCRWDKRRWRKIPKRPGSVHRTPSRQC
Procedure, shortened: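 Compounds were tested at 15 concentrations in three independent runs. Dye-loaded CHRM1-CHO cells were exposed 5 min at room temperature before stimulation by acetylcholine added at 50nM. Intracellular calcium was read kinetically on FDSS for 3 min.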

[15] = target: Muscarinic acetylcholine receptor M1 (Homo sapiens) (UniProt P11229); assay: Cholinergic receptor muscarinic 1 (CHRM1) small molecule agonists, cell-based qHTS assay (AID 1963589); also: nearly all actives have a fitted effect of over 35% in size
Procedure, shortened: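 Homogeneous fluorescence calcium flux, agonist mode. Human M1-expressing CHO cells; compound dosed at 15 concentrations, three independent runs; signal sampled every 1 sec.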

[16] = target: Beta-2 adrenergic receptor (Homo sapiens) (UniProt P07550); assay: Adrenergic beta2 receptor (ADRB2) small molecule agonists, cell-based qHTS assay (AID 1963593);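 also: CHO cells stably overexpressing human ADRB2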
Procedure, shortened: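 CHO cells stably over-expressing ADRB2 were plated overnight at 37C, then dosed with compounds plus a stimulation mix containing 100uM IBMX and 25uM Ro-20-1724 for 0.5hr at room temperature. cAMP was measured by HTRF competition, 1hr.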

[17] = target: D(2) dopamine receptor (Homo sapiens) (UniProt P14416); assay: Dopamine D2 receptor (DRD2) small molecule antagonists, cell-based qHTS assay (AID 1963595; active = well fitted inhibition curve with a large enough effect in the signal ratio in the repeat runs, with a control signal flat; the % refers to the signal ratio; also: potency is read from the fitted curve at half-maximal effect)
Procedure, shortened: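 HEK293 cells stably expressing DRD2 were preincubated with 0.1 mM Ro20-1724, then with compound for 10 min at room temperature. Cells were stimulated with 200 nM NKH477 plus 12 nM quinpirole for 30 min, and cAMP was read by HTRF.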

[18] = target: 5-hydroxytryptamine receptor 2A (Homo sapiens) (UniProt P28223); assay: 5-hydroxytryptamine receptor 2A (HTR2A) small molecule antagonists, cell-based qHTS assay (AID 1963586); also: nearly all actives have a fitted effect of over 45% in size
Procedure, shortened: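 CHO cells stably expressing human HTR2A were plated for 18 h at 37 C, then loaded with calcium dye for 1 h. Compounds were preincubated 5 min at room temperature before DOI (4 nM solution) was added. Kinetic fluorescence was read for 3 min.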

[19] = p53 small molecule agonists, cell-based qHTS assay with human liver microsomes (AID 1963577);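 also: p53 response element beta-lactamase reporter cells with liver microsomes plus NADPH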
Procedure, shortened: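 In this qHTS, p53 response-element beta-lactamase cells receive test compound together with a microsome/NADPH activating system (0.5 mg/mL final each) and are incubated 16 h at 37 C before LiveBLAzer fluorescence detection.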

[20] = p53 small molecule agonists, cell-based qHTS assay with rat liver microsomes (AID 1963578)
Procedure, shortened: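 Agonist mode in p53RE-bla reporter cells, with compounds co-incubated 16 h at 37 C alongside 0.5 mg/mL rat liver microsomes and 0.5 mg/mL NADPH (final), followed by a 2 h LiveBLAzer detection step.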

Row | SMILES | Potency [1] | Potency [2] | Potency [3] | Potency [4] | Potency [5] | Potency [6] | Potency [7] | Potency [8] | Potency [9] | Potency [10] | Potency [11] | Potency [12] | Potency [13] | Potency [14] | Potency [15] | Potency [16] | Potency [17] | Potency [18] | Potency [19] | Potency [20]
1 | O=P1(NCCCl)OCCCN1CCCl (stereo not drawn) | inactive | inactive | inactive | inactive | inactive | inactive | inactive | inactive | inactive | inactive | inactive | inactive | – | – | – | – | – | – | – | –
2 | CCCCn1cc[n+](C)c1C | inactive | inactive | inactive | inactive | inactive | inactive | inactive | inactive | inactive | inactive | inactive | inactive | inactive | inactive | inactive | inactive | inactive | – | – | –
3 | CCNCC | inactive | inactive | inactive | inactive | inactive | inactive | inactive | inactive | inactive | inactive | – | – | inactive | inactive | – | inactive | inactive | inactive | – | –
4 | O=[N+]([O-])/N=C1\NCCN1Cc1ccc(Cl)nc1 | inactive | inactive | inactive | inactive | inactive | inactive | inactive | inactive | inactive | inactive | inactive | inactive | – | inactive | inactive | inactive | – | inactive | – | –
5 | CCc1cnc(C2=NC(C)(C(C)C)C(=O)N2)c(C(=O)O)c1 (stereo not drawn) | inactive | inactive | inactive | inactive | inactive | inactive | inactive | inactive | inactive | inactive | inactive | inactive | inactive | inactive | inactive | inactive | inactive | – | – | –
6 | CCOS(=O)(=O)OCC | inactive | 68.7 µM (active) and inactive | inactive | inactive | inactive | inactive | inactive | – | inactive | inactive | inactive | inactive | inactive | inactive | inactive | – | inactive | inactive | – | –
7 | CCNc1nc(NC(C)C)nc(SC)n1 | inactive | inactive | inactive | inactive | inactive | inactive | inactive | inactive | inactive | inactive | inactive | inactive | inactive | – | inactive | – | inactive | inactive | – | –
8 | O=Cc1cccc(Oc2ccccc2)c1 | inactive | inactive | inactive | inactive | inactive | inactive | inactive | inactive | inactive | inactive | inactive | inactive | inactive | inactive | – | inactive | inactive | inactive | – | –
9 | COc1ccc(N)cc1N | inactive | 25.1 µM (active) and 33 µM (active) | inactive | inactive | inactive | inactive | inactive | inactive | – | inactive | – | inactive | 22.6 µM (active) and inactive | – | inactive | inactive | inactive | inactive | – | –
10 | CCCCCCCC[N+](C)(CCCCCCCC)CCCCCCCC | 5.44 µM (active) and 6.87 µM (active) and 15.4 µM (active) | inactive | inactive | inactive | inactive | 5.75 µM (active) and 6.47 µM (active) and 25.7 µM (active) | 14.4 µM (active) and inactive and 40.8 µM (active) | – | – | – | inactive | inactive | inactive | 5.93 µM (active) and inactive and 6.67 µM (active) | inactive | – | 54.4 µM (active) and inactive and 17.2 µM (active) | inactive | – | –
11 | NC(=S)Nc1ccccc1 | inactive | 55.4 µM (active) and inactive | inactive | inactive | inactive | inactive | 29.4 µM (active) and inactive | inactive | inactive | inactive | inactive | inactive | inactive | inactive | inactive | – | inactive | – | – | –
12 | N#Cc1cccnc1 | inactive | inactive | inactive | inactive | inactive | inactive | inactive | inactive | inactive | – | – | inactive | – | – | inactive | – | inactive | inactive | – | –
13 | C=C(C)[C@H]1Cc2c(ccc3c2O[C@@H]2COc4cc(OC)c(OC)cc4[C@@H]2C3=O)O1 | inactive and 29.8 nM (active) | 13.9 µM (active) and 13.7 µM (active) and inactive | inactive | inactive | inactive | inactive | inactive | – | – | inactive | inactive | inactive | – | – | – | inactive | inactive | – | – | –
14 | CN1C(=O)CCS(=O)(=O)C1c1ccc(Cl)cc1 (stereo not drawn) | inactive | inactive | inactive | inactive | inactive | inactive | inactive | inactive | inactive | inactive | – | inactive | – | inactive | inactive | inactive | inactive | inactive | – | –
15 | COC[C@@H](NC(C)=O)C(=O)NCc1ccccc1 | inactive | inactive | inactive | inactive | – | inactive | inactive | inactive | inactive | inactive | inactive | inactive | inactive | inactive | inactive | inactive | inactive | inactive | inactive | inactive
16 | O=C(CCl)c1ccc(Cl)cc1Cl | inactive and 11.9 µM (active) | 60.8 µM (active) and 11.9 µM (active) | inactive | inactive | inactive | – | inactive | inactive | inactive | inactive | inactive | inactive | inactive | inactive | inactive | – | inactive | – | – | –
17 | CC(C)CC(C)(c1ccc(O)cc1)c1ccc(O)cc1 | 27.4 µM (active) and 38.6 µM (active) | inactive | inactive | inactive | – | inactive and 36.3 µM (active) | – | inactive | – | – | inactive | – | inactive | inactive | inactive | – | – | – | inactive | inactive
